Article PMC7862700, “An all-to-all approach to the identification of sequence-specific readers for epigenetic DNA modifications on cytosine”

Key:
Assay in all cases: DAPPL (digital affinity profiling via proximity ligation, sequencing); 10 mM Tris-HCl pH 7.5, 50 mM NaCl, 1 mM DTT, 4% glycerol, room temperature, 30 min; GST-TFs on glutathione beads, 16-mer random dsDNA library, 0.1% formaldehyde crosslink after washing; high values mean tight binding
Conditions in all cases: protein: recombinant; tags: N-terminal GST; dsDNA, one strand shown
[1] = target: T1, FLI1 (Homo sapiens, UniProt Q01543 1-452)
T1 sequence: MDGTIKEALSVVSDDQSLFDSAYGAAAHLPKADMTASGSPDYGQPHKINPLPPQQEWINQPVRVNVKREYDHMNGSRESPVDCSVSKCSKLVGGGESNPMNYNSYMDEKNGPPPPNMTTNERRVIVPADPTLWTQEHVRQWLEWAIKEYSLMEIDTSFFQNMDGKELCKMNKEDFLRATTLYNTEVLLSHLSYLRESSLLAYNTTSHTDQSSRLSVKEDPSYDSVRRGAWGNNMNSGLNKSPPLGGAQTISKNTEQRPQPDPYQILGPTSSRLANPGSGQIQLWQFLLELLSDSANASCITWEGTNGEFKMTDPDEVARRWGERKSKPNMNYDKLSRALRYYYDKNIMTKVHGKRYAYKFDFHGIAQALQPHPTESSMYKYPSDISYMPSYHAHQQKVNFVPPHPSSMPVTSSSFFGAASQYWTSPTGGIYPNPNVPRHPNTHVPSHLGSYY
Procedure, shortened: (§1)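 Human transcription factors carrying a GST fusion were produced in yeast, bound to glutathione beads, tagged with DNA barcodes and pooled together with a tag-only sample. Each pool was held with 200 nmole of a random double-stranded 16-mer DNA library in Tris/NaCl/DTT/glycerol buffer for 30 min at room temperature, then washed, crosslinked in 0.1% formaldehyde, proximity-ligated with BsaI/T4 ligase (1 h, 37 °C), PCR-amplified and sequenced on an Illumina NextSeq500. Binding signal is the read frequency of each hexamer for a given factor divided by its frequency in the tag-only sample.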

[2] = target: T2, ELK1 (Homo sapiens, UniProt P19419 1-428)
T2 sequence: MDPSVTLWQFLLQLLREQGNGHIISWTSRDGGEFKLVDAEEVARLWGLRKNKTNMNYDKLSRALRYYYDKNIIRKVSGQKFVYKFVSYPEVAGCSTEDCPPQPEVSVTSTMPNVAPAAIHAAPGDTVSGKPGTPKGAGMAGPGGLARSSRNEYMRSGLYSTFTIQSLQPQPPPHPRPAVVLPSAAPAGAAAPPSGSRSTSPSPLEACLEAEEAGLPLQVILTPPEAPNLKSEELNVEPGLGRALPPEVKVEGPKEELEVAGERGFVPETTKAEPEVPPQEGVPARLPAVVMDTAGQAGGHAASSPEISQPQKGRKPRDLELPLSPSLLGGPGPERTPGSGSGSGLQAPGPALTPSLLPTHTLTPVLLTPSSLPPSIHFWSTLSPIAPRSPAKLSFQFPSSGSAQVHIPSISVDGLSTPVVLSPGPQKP
Procedure, shortened: as §1

[3] = target: T3, GABPA (Homo sapiens, UniProt Q06546 1-454)
T3 sequence: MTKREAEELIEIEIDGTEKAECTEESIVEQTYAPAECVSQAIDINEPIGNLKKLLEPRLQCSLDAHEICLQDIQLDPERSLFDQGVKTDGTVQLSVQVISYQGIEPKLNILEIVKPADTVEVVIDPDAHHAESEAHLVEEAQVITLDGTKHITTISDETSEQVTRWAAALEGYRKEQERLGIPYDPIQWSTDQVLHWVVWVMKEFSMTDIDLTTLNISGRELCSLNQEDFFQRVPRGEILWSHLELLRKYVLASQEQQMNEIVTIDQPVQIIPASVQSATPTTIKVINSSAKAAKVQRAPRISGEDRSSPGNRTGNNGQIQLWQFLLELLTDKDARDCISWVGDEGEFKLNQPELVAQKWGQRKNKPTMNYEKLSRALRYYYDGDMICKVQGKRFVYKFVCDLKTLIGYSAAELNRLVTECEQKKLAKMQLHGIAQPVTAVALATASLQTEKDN
Procedure, shortened: as §1

[4] = target: T4, ERG (Homo sapiens, UniProt P11308 1-479)
T4 sequence: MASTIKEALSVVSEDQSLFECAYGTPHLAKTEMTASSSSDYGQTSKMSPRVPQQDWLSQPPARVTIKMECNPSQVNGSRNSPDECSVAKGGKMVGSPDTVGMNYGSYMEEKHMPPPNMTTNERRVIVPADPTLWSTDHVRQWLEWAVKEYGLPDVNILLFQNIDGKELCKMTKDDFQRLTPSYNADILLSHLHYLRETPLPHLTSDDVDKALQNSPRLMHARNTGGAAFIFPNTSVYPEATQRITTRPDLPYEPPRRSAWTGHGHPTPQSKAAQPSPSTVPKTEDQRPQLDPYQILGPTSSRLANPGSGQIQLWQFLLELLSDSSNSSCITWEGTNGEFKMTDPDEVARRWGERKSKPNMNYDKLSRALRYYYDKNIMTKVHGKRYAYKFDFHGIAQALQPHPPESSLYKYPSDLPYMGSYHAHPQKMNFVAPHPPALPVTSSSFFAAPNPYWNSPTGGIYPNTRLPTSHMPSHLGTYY
Procedure, shortened: as §1

[5] = target: ELF1 (Homo sapiens, UniProt P32519 1-619)
Procedure, shortened: as §1

[6] = target: T5, EHF (Homo sapiens, UniProt Q9NZC4 1-300)
T5 sequence: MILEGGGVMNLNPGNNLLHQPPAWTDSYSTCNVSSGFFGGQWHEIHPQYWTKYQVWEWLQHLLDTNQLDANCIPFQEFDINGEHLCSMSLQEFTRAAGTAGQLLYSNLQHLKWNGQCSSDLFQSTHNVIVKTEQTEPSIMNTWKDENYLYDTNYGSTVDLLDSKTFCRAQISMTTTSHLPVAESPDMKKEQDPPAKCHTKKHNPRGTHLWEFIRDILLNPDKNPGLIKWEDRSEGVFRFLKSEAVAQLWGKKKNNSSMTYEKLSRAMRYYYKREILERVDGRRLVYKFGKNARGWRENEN
Procedure, shortened: as §1

[7] = target: SPI1 (Homo sapiens, UniProt P17947 1-270)
Procedure, shortened: as §1

[8] = target: SPIB (Homo sapiens, UniProt Q01892 1-262)
Procedure, shortened: as §1

[9] = target: T6, ELK3 (Homo sapiens, UniProt P41970 1-407)
T6 sequence: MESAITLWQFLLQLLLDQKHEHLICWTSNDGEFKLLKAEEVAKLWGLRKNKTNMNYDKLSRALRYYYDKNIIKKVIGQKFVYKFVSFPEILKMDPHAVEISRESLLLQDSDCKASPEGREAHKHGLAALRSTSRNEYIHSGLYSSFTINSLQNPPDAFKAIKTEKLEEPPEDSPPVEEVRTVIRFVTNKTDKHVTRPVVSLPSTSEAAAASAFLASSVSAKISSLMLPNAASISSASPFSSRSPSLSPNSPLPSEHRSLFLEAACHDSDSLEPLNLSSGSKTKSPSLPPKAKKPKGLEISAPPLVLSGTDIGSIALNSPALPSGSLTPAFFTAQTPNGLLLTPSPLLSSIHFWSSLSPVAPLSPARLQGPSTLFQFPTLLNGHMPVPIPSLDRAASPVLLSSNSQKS
Procedure, shortened: as §1

SPIB, sequence (Q01892 whole entry): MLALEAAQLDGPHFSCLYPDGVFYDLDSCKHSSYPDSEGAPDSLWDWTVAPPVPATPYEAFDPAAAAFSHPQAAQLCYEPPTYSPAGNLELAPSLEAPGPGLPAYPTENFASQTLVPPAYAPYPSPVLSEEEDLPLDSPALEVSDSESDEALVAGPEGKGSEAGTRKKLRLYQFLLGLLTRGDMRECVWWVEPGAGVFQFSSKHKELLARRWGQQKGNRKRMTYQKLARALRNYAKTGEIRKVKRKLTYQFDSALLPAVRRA
ELF1, sequence (P32519 whole entry): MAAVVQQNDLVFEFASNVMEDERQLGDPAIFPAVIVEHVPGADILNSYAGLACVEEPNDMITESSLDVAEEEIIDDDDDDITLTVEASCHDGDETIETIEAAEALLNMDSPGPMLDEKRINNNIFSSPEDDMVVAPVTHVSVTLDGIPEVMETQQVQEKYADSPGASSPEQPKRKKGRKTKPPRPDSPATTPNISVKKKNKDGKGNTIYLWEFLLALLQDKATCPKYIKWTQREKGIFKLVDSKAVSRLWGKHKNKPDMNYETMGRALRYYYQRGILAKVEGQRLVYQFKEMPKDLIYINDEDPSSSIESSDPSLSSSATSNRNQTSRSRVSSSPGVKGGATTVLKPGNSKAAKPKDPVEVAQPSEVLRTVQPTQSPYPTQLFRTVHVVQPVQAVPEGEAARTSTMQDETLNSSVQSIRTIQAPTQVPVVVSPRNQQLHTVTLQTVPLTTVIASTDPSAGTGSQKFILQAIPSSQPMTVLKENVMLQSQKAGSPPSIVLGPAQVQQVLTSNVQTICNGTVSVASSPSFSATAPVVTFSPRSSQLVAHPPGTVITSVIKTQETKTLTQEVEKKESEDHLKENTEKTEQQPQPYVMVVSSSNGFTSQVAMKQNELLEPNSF

Sequence: CTTCAT
- binding signal [1]: 1.6 fold enrichment (6-mer frequency, TF over GST control)
- binding signal [2]: 1.45 fold enrichment (6-mer frequency, TF over GST control)
- binding signal [3]: 1.45 fold enrichment (6-mer frequency, TF over GST control)
- binding signal [4]: 1.4 fold enrichment (6-mer frequency, TF over GST control)
- binding signal [5]: 1.52 fold enrichment (6-mer frequency, TF over GST control)
- binding signal [6]: 1.31 fold enrichment (6-mer frequency, TF over GST control)
- binding signal [7]: 1.49 fold enrichment (6-mer frequency, TF over GST control)
- binding signal [8]: 1.48 fold enrichment (6-mer frequency, TF over GST control)
- binding signal [9]: 1.38 fold enrichment (6-mer frequency, TF over GST control)

Sequence: ATGCAA
- binding signal [1]: 1.32 fold enrichment (6-mer frequency, TF over GST control)
- binding signal [2]: 1.26 fold enrichment (6-mer frequency, TF over GST control)
- binding signal [3]: 1.27 fold enrichment (6-mer frequency, TF over GST control)
- binding signal [4]: 1.29 fold enrichment (6-mer frequency, TF over GST control)
- binding signal [5]: 1.25 fold enrichment (6-mer frequency, TF over GST control)
- binding signal [6]: 1.25 fold enrichment (6-mer frequency, TF over GST control)
- binding signal [7]: 1.2 fold enrichment (6-mer frequency, TF over GST control)
- binding signal [8]: 1.26 fold enrichment (6-mer frequency, TF over GST control)
- binding signal [9]: 1.18 fold enrichment (6-mer frequency, TF over GST control)

Sequence: TTCACG
- binding signal [1]: 1.48 fold enrichment (6-mer frequency, TF over GST control)
- binding signal [2]: 1.44 fold enrichment (6-mer frequency, TF over GST control)
- binding signal [3]: 1.41 fold enrichment (6-mer frequency, TF over GST control)
- binding signal [4]: 1.37 fold enrichment (6-mer frequency, TF over GST control)
- binding signal [5]: 1.38 fold enrichment (6-mer frequency, TF over GST control)
- binding signal [6]: 1.29 fold enrichment (6-mer frequency, TF over GST control)
- binding signal [7]: 1.3 fold enrichment (6-mer frequency, TF over GST control)
- binding signal [8]: 1.31 fold enrichment (6-mer frequency, TF over GST control)
- binding signal [9]: 1.42 fold enrichment (6-mer frequency, TF over GST control)

Sequence: TATTCT
- binding signal [1]: 1.45 fold enrichment (6-mer frequency, TF over GST control)
- binding signal [2]: 1.28 fold enrichment (6-mer frequency, TF over GST control)
- binding signal [3]: 1.43 fold enrichment (6-mer frequency, TF over GST control)
- binding signal [4]: 1.31 fold enrichment (6-mer frequency, TF over GST control)
- binding signal [5]: 1.33 fold enrichment (6-mer frequency, TF over GST control)
- binding signal [6]: 1.39 fold enrichment (6-mer frequency, TF over GST control)
- binding signal [7]: 1.31 fold enrichment (6-mer frequency, TF over GST control)
- binding signal [8]: 1.19 fold enrichment (6-mer frequency, TF over GST control)
- binding signal [9]: 1.33 fold enrichment (6-mer frequency, TF over GST control)

Sequence: CTGCCT
- binding signal [1]: 1.2 fold enrichment (6-mer frequency, TF over GST control)
- binding signal [2]: 1.28 fold enrichment (6-mer frequency, TF over GST control)
- binding signal [3]: 1.33 fold enrichment (6-mer frequency, TF over GST control)
- binding signal [4]: 1.18 fold enrichment (6-mer frequency, TF over GST control)
- binding signal [5]: 1.34 fold enrichment (6-mer frequency, TF over GST control)
- binding signal [6]: 1.33 fold enrichment (6-mer frequency, TF over GST control)
- binding signal [7]: 1.27 fold enrichment (6-mer frequency, TF over GST control)
- binding signal [8]: 1.21 fold enrichment (6-mer frequency, TF over GST control)
- binding signal [9]: 1.04 fold enrichment (6-mer frequency, TF over GST control)

Sequence: CCTGGA
- binding signal [1]: 1.53 fold enrichment (6-mer frequency, TF over GST control)
- binding signal [2]: 1.44 fold enrichment (6-mer frequency, TF over GST control)
- binding signal [3]: 1.43 fold enrichment (6-mer frequency, TF over GST control)
- binding signal [4]: 1.45 fold enrichment (6-mer frequency, TF over GST control)
- binding signal [5]: 1.4 fold enrichment (6-mer frequency, TF over GST control)
- binding signal [6]: 1.44 fold enrichment (6-mer frequency, TF over GST control)
- binding signal [7]: 1.21 fold enrichment (6-mer frequency, TF over GST control)
- binding signal [8]: 1.5 fold enrichment (6-mer frequency, TF over GST control)
- binding signal [9]: 1.39 fold enrichment (6-mer frequency, TF over GST control)

Sequence: ACTCGT
- binding signal [1]: 1.19 fold enrichment (6-mer frequency, TF over GST control)
- binding signal [2]: 1.37 fold enrichment (6-mer frequency, TF over GST control)
- binding signal [3]: 1.26 fold enrichment (6-mer frequency, TF over GST control)
- binding signal [4]: 1.19 fold enrichment (6-mer frequency, TF over GST control)
- binding signal [5]: 1.25 fold enrichment (6-mer frequency, TF over GST control)
- binding signal [6]: 1.26 fold enrichment (6-mer frequency, TF over GST control)
- binding signal [7]: 1.17 fold enrichment (6-mer frequency, TF over GST control)
- binding signal [8]: 1.26 fold enrichment (6-mer frequency, TF over GST control)
- binding signal [9]: 1.19 fold enrichment (6-mer frequency, TF over GST control)

Sequence: CCTGAT
- binding signal [1]: 1.27 fold enrichment (6-mer frequency, TF over GST control)
- binding signal [2]: 1.56 fold enrichment (6-mer frequency, TF over GST control)
- binding signal [3]: 1.5 fold enrichment (6-mer frequency, TF over GST control)
- binding signal [4]: 1.42 fold enrichment (6-mer frequency, TF over GST control)
- binding signal [5]: 1.38 fold enrichment (6-mer frequency, TF over GST control)
- binding signal [6]: 1.45 fold enrichment (6-mer frequency, TF over GST control)
- binding signal [7]: 1.5 fold enrichment (6-mer frequency, TF over GST control)
- binding signal [8]: 1.6 fold enrichment (6-mer frequency, TF over GST control)
- binding signal [9]: 1.45 fold enrichment (6-mer frequency, TF over GST control)
